Assay results published in PubChem BioAssay AID1159580 (chemical genetic matrix, 2015).
Hit rate of the full screen: of about 5,500 compounds, about 2,000 (36%) were called active. About 18% were inconclusive and are not listed. The list shows a part of the results. A number with no mark means an inactive call. No stated cut-off is given here; in the data, active means normalized growth mostly below about 0.91 (no sharp cut-off); inconclusive means no clear call, values can overlap the other calls; inactive means mostly above about 0.92.

Assay: chemical genetic growth profiling, strain panel (AID 1159580);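 further: tested at 20 µM; growth read once vehicle control cultures reached saturation at 30 °C; 1 = growth at the plate median or of vehicle wells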
Conditions: S. cerevisiae deletion strains, growth OD
[1] = locus YDL101C, strain DUN1, stronger effect = lower value
[2] = locus YJL095W, strain BCK1, stronger effect = lower value
[3] = locus YOR061W, strain CKA2, stronger effect = lower value

With `C=CC(C)(C)c1c2c(c(O)c3c(=O)c4ccc(O)c(O)c4oc13)C=CC(C)(C)O2` the normalized growth (locus YBR021W, strain FUR4, stronger effect = lower value) was 0.893, the normalized growth (locus YBR229C, strain ROT2, stronger effect = lower value) was 1 and the normalized growth (locus YCL029C, strain bik1, stronger effect = lower value) was 0.992. The normalized growth (locus YDL035C, strain GPR1, stronger effect = lower value) was 0.601 (active), the normalized growth (locus YDL074C, strain BRE1, stronger effect = lower value) was 0.615 (active) and the normalized growth [1] was 0.929. The normalized growth (locus YDL185W, strain tfp1, stronger effect = lower value) was 0.996, the normalized growth (locus YDL192W, strain arf1, stronger effect = lower value) was 0.829 (active) and the normalized growth (locus YDR101C, strain arx1, stronger effect = lower value) was 0.973. For the same compound, the normalized growth (locus YDR150W, strain NUM1, stronger effect = lower value) was 0.78 (active), the normalized growth (locus YDR162C, strain NBP2, stronger effect = lower value) was 0.444 (active) and the normalized growth (locus YDR318W, strain mcm21, stronger effect = lower value) was 0.886 (active). The normalized growth (locus YDR388W, stronger effect = lower value) was 0.918 (active), the normalized growth (locus YDR502C, strain sam2, stronger effect = lower value) was 0.948 and the normalized growth (locus YER110C, stronger effect = lower value) was 1. For the same compound, the normalized growth (locus YER155C, strain BEM2, stronger effect = lower value) was 0.817 (active), the normalized growth (locus YER167W, strain BCK2, stronger effect = lower value) was 0.871 (active) and the normalized growth (locus YGL078C, strain dbp3, stronger effect = lower value) was 0.975. For the same compound, the normalized growth (locus YGL086W, strain mad1, stronger effect = lower value) was 0.794 (active), the normalized growth (locus YGL248W, strain PDE1, stronger effect = lower value) was 0.847 (active) and the normalized growth (locus YGR135W, strain pre9, stronger effect = lower value) was 0.891 (active). It also gave a normalized growth (locus YGR252W, strain gcn5, stronger effect = lower value) of 0.823, a normalized growth (locus YHR079C, strain IRE1 (second series), stronger effect = lower value) of 1 and a normalized growth (locus YHR094C, strain hxt1, stronger effect = lower value) of 1.01. For the same compound, the normalized growth (locus YHR129C, strain ARP1, stronger effect = lower value) was 0.726 (active), the normalized growth (locus YHR200W, strain rpn10, stronger effect = lower value) was 0.894 (active) and the normalized growth (locus YIL066C, strain RNR3, stronger effect = lower value) was 0.413 (active). For the same compound, the normalized growth (locus YIL073C, strain SPO22, stronger effect = lower value) was 0.424 (active), the normalized growth (locus YIL125W, strain kgd1, stronger effect = lower value) was 0.984 and the normalized growth (locus YIR030C, strain dcg1, stronger effect = lower value) was 1. For the same compound, the normalized growth [2] was 0.767 (active), the normalized growth (locus YJL134W, strain LCB3, stronger effect = lower value) was 0.987 and the normalized growth (locus YJL168C, strain set2, stronger effect = lower value) was 0.99. The normalized growth (locus YJL187C, strain SWE1 (second series), stronger effect = lower value) was 0.81 (active), the normalized growth (locus YKL009W, strain mrt4, stronger effect = lower value) was 0.938 and the normalized growth (locus YKL068W, stronger effect = lower value) was 0.996. For the same compound, the normalized growth (locus YKL085W, strain MDH1 (second series), stronger effect = lower value) was 0.978, the normalized growth (locus YKL085W, strain MDH1, stronger effect = lower value) was 0.978 and the normalized growth (locus YKR001C, strain vps1, stronger effect = lower value) was 0.783 (active). The normalized growth (locus YLR039C, strain RIC1, stronger effect = lower value) was 0.581 (active), the normalized growth (locus YLR058C, strain SHM2, stronger effect = lower value) was 0.867 (active) and the normalized growth (locus YLR102C, strain apc9, stronger effect = lower value) was 1.01. The normalized growth (locus YLR262C, strain YPT6, stronger effect = lower value) was 0.544 (active), the normalized growth (locus YLR268W, strain sec22, stronger effect = lower value) was 0.812 (active) and the normalized growth (locus YLR330W, strain CHS5, stronger effect = lower value) was 0.9 (active). The normalized growth (locus YLR342W, strain FKS1 (second series), stronger effect = lower value) was 0.4 (active), the normalized growth (locus YLR371W, strain rom2, stronger effect = lower value) was 0.799 (active) and the normalized growth (locus YLR418C, strain cdc73, stronger effect = lower value) was 0.51 (active). The normalized growth (locus YML016C, strain PPZ1, stronger effect = lower value) was 0.873 (active), the normalized growth (locus YML032C, strain rad52, stronger effect = lower value) was 0.954 and the normalized growth (locus YML124C, strain tub3, stronger effect = lower value) was 1.02. The normalized growth (locus YMR078C, strain ctf18, stronger effect = lower value) was 0.984, the normalized growth (locus YMR223W, strain ubp8, stronger effect = lower value) was 0.891 (active) and the normalized growth (locus YMR263W, strain SAP30, stronger effect = lower value) was 0.92. The normalized growth (locus YMR307W, strain GAS1, stronger effect = lower value) was 0.428 (active), the normalized growth (locus YNL067W, strain RPL9B, stronger effect = lower value) was 0.843 (active) and the normalized growth (locus YNL233W, strain BNI4, stronger effect = lower value) was 0.582 (active). The normalized growth (locus YNL250W, strain rad50, stronger effect = lower value) was 1.03, the normalized growth (locus YNL271C, strain bni1, stronger effect = lower value) was 0.992 and the normalized growth (locus YNL298W, strain CLA4, stronger effect = lower value) was 1. For the same compound, the normalized growth (locus YNL307C, strain MCK1, stronger effect = lower value) was 0.799 (active), the normalized growth (locus YNR052C, strain pop2, stronger effect = lower value) was 0.93 and the normalized growth (locus YOL006C, strain TOP1, stronger effect = lower value) was 0.275 (active). The normalized growth (locus YOL012C, strain htz1) was 0.242, the normalized growth (locus YOL147C, strain pex11, stronger effect = lower value) was 0.943 and the normalized growth [3] was 0.78 (active). The normalized growth (locus YOR069W, strain VPS5, stronger effect = lower value) was 0.873 (active), the normalized growth (locus YOR136W, strain idh2, stronger effect = lower value) was 0.97 and the normalized growth (locus YOR144C, strain elg1, stronger effect = lower value) was 0.983. For the same compound, the normalized growth (locus YOR184W, strain ser1, stronger effect = lower value) was 0.76 (active), the normalized growth (locus YOR316C, strain cot1, stronger effect = lower value) was 0.986 and the normalized growth (locus YPL055C, strain LGE1, stronger effect = lower value) was 0.451 (active). It also gave a normalized growth (locus YPL241C, strain CIN2, stronger effect = lower value) of 0.952, a normalized growth (locus YPR119W, strain clb2, stronger effect = lower value) of 1.01 and a normalized growth (locus YPR141C, strain kar3, stronger effect = lower value) of 1. For the same compound, the normalized growth (locus YPR163C, strain tif3, stronger effect = lower value) was 0.796 (active), the normalized growth (locus YPR167C, strain met16, stronger effect = lower value) was 0.916 (active) and the normalized growth (strain wtn01, stronger effect = lower value) was 0.839 (active).

For `NC(N)=Nc1nc(-c2cc(Cl)sc2Cl)cs1`, the normalized growth (locus YAR019C, strain CDC15, stronger effect = lower value) was 0.994, the normalized growth (locus YBL105C, strain PKC1, stronger effect = lower value) was 0.998 and the normalized growth (locus YBR135W, strain CKS1, stronger effect = lower value) was 0.987. It also gave a normalized growth (locus YBR136W, strain MEC1, stronger effect = lower value) of 0.99, a normalized growth (locus YBR160W, strain CDC28, stronger effect = lower value) of 0.99 and a normalized growth (locus YDL017W, strain CDC7, stronger effect = lower value) of 0.993. It also gave a normalized growth (locus YDL028C, strain MPS1, stronger effect = lower value) of 0.985, a normalized growth [1] of 0.966 and a normalized growth (locus YDL108W, strain KIN28, stronger effect = lower value) of 0.988. It also gave a normalized growth (locus YDL132W, strain cdc53, stronger effect = lower value) of 0.979, a normalized growth (locus YDL214C, strain PRR2, stronger effect = lower value) of 0.934 and a normalized growth (locus YDR052C, strain DBF4, stronger effect = lower value) of 0.99. The normalized growth (locus YDR054C, strain cdc34, stronger effect = lower value) was 0.973, the normalized growth (locus YDR226W, strain ADK1, stronger effect = lower value) was 0.974 and the normalized growth (locus YDR477W, strain SNF1, stronger effect = lower value) was 0.944. For the same compound, the normalized growth (locus YER123W, strain YCK3, stronger effect = lower value) was 0.862, the normalized growth (locus YER133W, strain GLC7, stronger effect = lower value) was 0.905 and the normalized growth (locus YFL009W, strain cdc4, stronger effect = lower value) was 0.983. It also gave a normalized growth (locus YFL029C, strain CAK1, stronger effect = lower value) of 0.988, a normalized growth (locus YFR003C, strain YPI1, stronger effect = lower value) of 0.986 and a normalized growth (locus YFR019W, strain FAB1, stronger effect = lower value) of 0.947. For the same compound, the normalized growth (locus YFR028C, strain CDC14, stronger effect = lower value) was 0.982, the normalized growth (locus YGR040W, strain KSS1, stronger effect = lower value) was 0.942 and the normalized growth (locus YGR052W, strain FMP48, stronger effect = lower value) was 0.935. For the same compound, the normalized growth (locus YGR092W, strain DBF2, stronger effect = lower value) was 0.945, the normalized growth (locus YHR030C, strain SLT2, stronger effect = lower value) was 0.821 (active) and the normalized growth (locus YHR079C, strain IRE1, stronger effect = lower value) was 0.897. The normalized growth (locus YHR082C, strain KSP1, stronger effect = lower value) was 1, the normalized growth (locus YHR205W, strain SCH9, stronger effect = lower value) was 0.904 and the normalized growth (locus YIL147C, strain SLN1, stronger effect = lower value) was 0.987. It also gave a normalized growth [2] of 0.826, a normalized growth (locus YJL128C, strain PBS2, stronger effect = lower value) of 0.922 and a normalized growth (locus YJL157C, strain FAR1, stronger effect = lower value) of 0.932. It also gave a normalized growth (locus YJR016C, strain ILV3, stronger effect = lower value) of 0.997, a normalized growth (locus YJR066W, strain TOR1 (second series), stronger effect = lower value) of 0.886 and a normalized growth (locus YJR066W, strain TOR1, stronger effect = lower value) of 0.997. The normalized growth (locus YKL048C, strain ELM1, stronger effect = lower value) was 0.947, the normalized growth (locus YKL067W, strain YNK1, stronger effect = lower value) was 0.932 and the normalized growth (locus YKL101W, strain HSL1, stronger effect = lower value) was 0.93. For the same compound, the normalized growth (locus YKL193C, strain SDS22, stronger effect = lower value) was 0.985, the normalized growth (locus YKL203C, strain TOR2, stronger effect = lower value) was 0.988 and the normalized growth (locus YLR113W, strain HOG1, stronger effect = lower value) was 0.757 (active). It also gave a normalized growth (locus YLR133W, strain CKI1, stronger effect = lower value) of 0.958, a normalized growth (locus YLR403W, strain SFP1, stronger effect = lower value) of 0.962 and a normalized growth (locus YML070W, strain DAK1, stronger effect = lower value) of 0.901. For the same compound, the normalized growth (locus YMR001C, strain CDC5, stronger effect = lower value) was 0.993, the normalized growth (locus YMR205C, strain PFK2 (second series), stronger effect = lower value) was 0.948 and the normalized growth (locus YMR277W, strain FCP1, stronger effect = lower value) was 0.985. It also gave a normalized growth (locus YNL006W, strain LST8, stronger effect = lower value) of 0.984, a normalized growth (locus YNL020C, strain ARK1, stronger effect = lower value) of 0.96 and a normalized growth (locus YNL161W, strain CBK1, stronger effect = lower value) of 0.989. For the same compound, the normalized growth (locus YNL183C, strain NPR1, stronger effect = lower value) was 0.988, the normalized growth (locus YNL207W, strain RIO2, stronger effect = lower value) was 0.989 and the normalized growth (locus YNL222W, strain SSU72, stronger effect = lower value) was 0.99. It also gave a normalized growth (locus YNL307C, strain MCK1 (second series), stronger effect = lower value) of 0.927, a normalized growth (locus YOL078W, strain AVO1, stronger effect = lower value) of 0.986 and a normalized growth (locus YOL136C, strain PFK27, stronger effect = lower value) of 0.91. It also gave a normalized growth [3] of 0.983, a normalized growth (locus YOR119C, strain RIO1, stronger effect = lower value) of 0.981 and a normalized growth (locus YOR231W, strain MKK1, stronger effect = lower value) of 0.935. For the same compound, the normalized growth (locus YOR329C, strain SCD5, stronger effect = lower value) was 0.995, the normalized growth (locus YPL031C, strain PHO85, stronger effect = lower value) was 0.93 and the normalized growth (locus YPL153C, strain RAD53, stronger effect = lower value) was 0.921. It also gave a normalized growth (locus YPL204W, strain HRR25, stronger effect = lower value) of 0.921, a normalized growth (locus YPL209C, strain IPL1, stronger effect = lower value) of 0.99 and a normalized growth (locus YPL256C, strain CLN2, stronger effect = lower value) of 0.89. It also gave a normalized growth (locus YPR025C, strain CCL1, stronger effect = lower value) of 0.992, a normalized growth (locus YPR106W, strain ISR1, stronger effect = lower value) of 0.985 and a normalized growth (locus YPR111W, strain DBF20, stronger effect = lower value) of 0.974. The normalized growth (strain NNK1, stronger effect = lower value) was 0.971 and the normalized growth (strain TSCII, stronger effect = lower value) was 0.985.
